# Hits are enriched below; roughly 3.1% of the tested compounds scored in any of these assays.
# Tau fluor cs – Counterscreen qHTS for Inhibitors of Tau Fibril Formation, Fluorescence Polarization; tau K18 P301L Alexa594 fluorescence, heparin fibrillization; Potency, µM (series often up to 57.7 µM), without a hit: at the top dose activity change, negative = decrease; 280,000 tested, 0.93% active; note: nearly all actives have a fitted effect of over 55% in size
#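 Human K18 P301L tau (15 uM unlabeled plus 0.24 uM Alexa 594-labeled, final) in 100 mM sodium acetate pH 7 was mixed with compound and 20 uM heparin and incubated 6 hr at 37 C.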
# Tau FP inhib – qHTS for Inhibitors of Tau Fibril Formation, Fluorescence Polarization; 280,000 tested, 0.39% active; Microtubule-associated protein tau (Homo sapiens), P10636; K18 P301L tau heparin fibrillization, Alexa594 FP, 6 h; Potency, µM (series often up to 57.7 µM), without a hit: at the top dose activity, negative = inhibition, actives largely listed as inhibitors; AID 1468, 2008; note: nearly all actives have a fitted effect of over 55% in size
# Target sequence (P10636 561-689 P618L limits assumed): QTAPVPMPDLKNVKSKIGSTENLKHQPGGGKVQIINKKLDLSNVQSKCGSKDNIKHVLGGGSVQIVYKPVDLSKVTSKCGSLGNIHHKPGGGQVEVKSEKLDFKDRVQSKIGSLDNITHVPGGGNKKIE
#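 Human tau K18 […] P301L fragment, 15 uM unlabeled plus 0.24 uM Alexa 594-labeled tau (final), with compound and 20 uM heparin in 100 mM sodium acetate pH 7; 6 hr at 37 C, then Alexa 594 FP read.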
# Tau fibril ThT – qHTS for Inhibitors of Tau Fibril Formation, Thioflavin T Binding | AID 1460, 2008 | recombinant tau K18 P301L, heparin-induced fibrillization, ThT fluorescence | 270,000 tested, 2.1% active | Potency, µM (series often up to 57.4 µM), for inactives: at the top dose activity, negative = inhibition, actives largely listed as inhibitors | Microtubule-associated protein tau (Homo sapiens), P10636; note: nearly all actives have a fitted effect of over 55% in size
#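 Using a mix of unlabeled (15 uM) and Alexa 594-labeled (0.24 uM) tau K18 P301L, heparin-triggered fibrillization over 6 hr at 37 C was scored by ThT fluorescence.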
# TRb SRC2 PPI – qHTS for Inhibitors of the Interaction of Thyroid Hormone Receptor and Steroid Receptor Coregulator 2; TRbeta-SRC2 peptide binding, fluorescence polarization; receptor liganded with 1 µM T3; AID 1469, 2008; Potency, µM (highest dose often 106 µM), without a hit: top-dose activity change, negative = inhibition, hits mostly inhibitors; 280,000 tested, 0.065% active;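 note: plate controls were bound peptide for no effect and peptide without receptor for full effect; nearly all actives have a fitted effect of over 50% in size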
# Target sequence (P10828 whole entry, looked up): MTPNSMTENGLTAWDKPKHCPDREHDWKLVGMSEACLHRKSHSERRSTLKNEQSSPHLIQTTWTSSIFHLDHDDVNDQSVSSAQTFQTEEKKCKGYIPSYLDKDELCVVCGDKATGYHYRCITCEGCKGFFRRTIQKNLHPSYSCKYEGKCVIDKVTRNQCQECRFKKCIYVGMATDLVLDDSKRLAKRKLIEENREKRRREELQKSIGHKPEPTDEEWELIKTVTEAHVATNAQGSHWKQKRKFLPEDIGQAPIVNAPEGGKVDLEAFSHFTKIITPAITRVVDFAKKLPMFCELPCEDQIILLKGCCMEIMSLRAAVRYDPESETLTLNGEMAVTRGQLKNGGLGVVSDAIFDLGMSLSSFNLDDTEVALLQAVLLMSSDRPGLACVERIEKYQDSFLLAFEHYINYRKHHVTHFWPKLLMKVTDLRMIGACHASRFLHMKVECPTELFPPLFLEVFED
#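 TRb LBD 0.6 uM + Texas Red SRC2 peptide 20 nM, 1 uM T3, Tris buffer w/ 5% DMSO; compound pinned, 5 h RT; FP read ex 555/em 632; normalized to unbound and bound controls.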
# TR SRC2 fluor cs – Total Fluorescence Counterscreen for Inhibitors of the Interaction of Thyroid Hormone Receptor and Steroid Receptor Coregulator 2; TRb/SRC2 Texas Red total fluorescence interference; Potency, µM (series often up to 106 µM), for inactives: top-dose fluorescence change, negative = quenching; 280,000 tested, 0.29% active; AID 1479, 2009; active = well fitted curve in either direction with a large enough effect; inconclusive = small, poorly fitted or top-dose-only effect
#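 Human TRβ ligand-binding domain (0.6 uM) and Texas Red SRC2 peptide (20 nM) in Tris buffer with 1 uM T3 and 5% DMSO were incubated with pinned compound for 5 hr at ambient temperature. Total fluorescence was computed as S + 2P (555/632 nm).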
# * hit, by the source's call; ? = inconclusive; . = no result shown; [ ] = another dose, or the depositor's remark. Unless noted, calls come from the whole dose curve; as a rule, active = well fitted curve in the direction sought with a large enough effect; inconclusive = small, poorly fitted or top-dose-only effect, or another doubt; inactive = no such curve, though single readings can be large; an effect the other way counts as inactive or inconclusive. Unless noted, % is set by controls: 0 for no effect and ±100 for the full control effect; potency is the fitted concentration of half-maximal effect.
SMILES,Tau fluor cs,Tau FP inhib,Tau fibril ThT,TRb SRC2 PPI,TR SRC2 fluor cs
CCN(CC)C(=O)Cn1c(SCC(=O)Nc2ccc(F)cc2)nc2ccccc21,-0.7%,-4.9%,7.3%,-2.8%,-0.3%
CCn1c2ccccc2c2cc(NC(=O)COC(=O)c3ccccc3F)ccc21,-26.0%,0.8%,-6.8%,-15.5%,2.0%
Cc1cc(/C=C2\SC(=S)NC2=O)c(C)n1C1CC1,-28.0%,4.9%,12.6µM*,1.2%,-1.2%
COc1cc(N/N=C(\C)c2ccc(N)cc2)nc(-c2ccccc2)n1,14.1µM*[quencher],3.4%,15.8µM*,-3.5%,-3.9%
Oc1ccc(NCc2cccc(OCc3ccc(F)cc3)c2)cc1,?,?,22.4µM*,11.2µM*,16.1%
COc1c(C2=CC(=O)N(C)C2=O)c2c(n1C)C(=O)c1ccccc1C2=O,17.8µM*[quencher],-12.5%,14.1µM*,11.8%,-0.6%
CC(C)(C=O)C1=CC(=O)c2ccccc2C1=O,?,?,8.91µM*,-9.3%,?
COC(=O)c1c(SC)nc2ccccc2c1OCc1ccc(C)cc1C,-3.5%,?,-15.3%,-9.0%,-1.5%
CC(C)(C)c1ccc2c(c1)C(=O)c1ccccc1C2=O,-28.6%,6.1%,-12.4%,-1.6%,-5.9%
NC(=O)CC(NC(=O)Cc1cccc2ccccc12)c1ccc(N2CCN(c3ccccc3)CC2)c([N+](=O)[O-])c1 (stereo unspecified),?,0.6%,?,5.7%,-1.5%
CC(C)=NNc1nc(-c2ccc(N3C(=O)CCC3=O)cc2)cs1,?,?,17.8µM*,-6.5%,-1.4%
Cc1ccc(CC(Cc2nc3ccccc3[nH]2)c2nc3ccccc3[nH]2)cc1 (stereo unspecified),-9.5%,-15.9%,3.1%,-5.4%,0.5%
N#C/C(=N/Nc1ccc(S(=O)(=O)N2CCOCC2)cc1)C(N)=O,-1.9%,-0.5%,-1.9%,8.4%,-3.3%
COCCNC(=O)CSc1nc(-c2ccc(C)cc2)nc2c1c(=O)n(C)c(=O)n2C,-4.2%,-3.2%,-6.7%,-3.2%,-1.1%
O=C(N/N=C/c1ccc(N2CCOCC2)cc1)c1ccccn1,-16.9%,-2.7%,14.1µM*,1.3%,-1.8%
N#Cc1ccc(/C=N/NC(=O)c2cc(-c3cccs3)nc3ccccc23)cc1,?,?,-10.8%,10.0%,9.9%
Cc1ccc(OCC(=O)Nc2ccc3nc(Nc4cccc(Cl)c4)cc(C)c3c2)cc1,?,-10.0%,-10.7%,5.2%,1.5%
CCc1ccccc1NC(=O)N1CCOc2ccccc21,-1.4%,-3.3%,2.1%,-0.1%,0.0089µM*[quencher]
CCOC(=O)c1cccc(NC(=O)N2CC=C(c3c[nH]c4ccccc34)CC2)c1,12.6µM*[quencher],-6.4%,?,-1.7%,-0.4%
C=C(C)Cn1c(SCC(=O)Nc2cccc(Cl)c2)nc2sc3c(c2c1=O)CCCC3,-22.4%,-10.8%,-14.0%,-5.4%,0.1%
COC(=O)C1=C(C(=O)OC)[C@@H]2N(C)c3ccccc3[C@@]23C[C@@H](C(=O)OC)N(S(=O)(=O)c2ccc([N+](=O)[O-])cc2)C3=N1,-21.7%[11.6 µM],10.1%[11.6 µM],-11.3%[11.5 µM],6.1%[11.2 µM],-4.1%[11.2 µM]
O=C(CSc1ccccn1)Nc1ccc2c(c1)C(=O)c1ccccc1C2=O,?,10.4%,-8.5%,0.6%,-13.8%
Cc1cccc(NC(=O)c2nc[nH]c2C(=O)N[C@@H](Cc2ccccc2)C(=O)OCc2ccccc2)c1,?,11.2µM*,?,8.0%,-1.2%
CCc1ccc(NC(=O)N2CC=C(c3c[nH]c4ccccc34)CC2)cc1,12.6µM*[quencher],-0.9%,7.08µM*,-1.6%,-12.2%
CCN1CCN(c2ccc(N=Cc3ccc(O)cc3O)cc2)CC1,?,?,15.8µM*,-5.6%,-1.4%
SMILES,Tau fluor cs,Tau FP inhib,Tau fibril ThT,TRb SRC2 PPI,TR SRC2 fluor cs
COc1cc(/C=N/Nc2ccccc2C(F)(F)F)ccc1O,?,1.9%,?,0.8%,-9.6%
CC(C)(C)c1ccc(/C=N/N2CCN(c3ccccn3)CC2)cc1,-24.8%,1.3%,?,1.5%,-3.4%
Cc1ccc(OC(C)C(=O)N=Nc2c(O)[nH]c3ccc([N+](=O)[O-])cc23)cc1 (stereo unspecified),15.8µM*[quencher],6.0%,?,-0.6%,-3.6%
COc1ccc(-c2noc(Cn3c(=O)c4ccccc4n(CC(=O)Nc4cccc(C(F)(F)F)c4)c3=O)n2)cc1,-8.6%,11.2µM*,?,-10.4%,-0.2%
COC(=O)c1c(C)[nH]c(C=O)c1-c1ccccc1,-11.3%,7.0%,-16.3%,0.3%,-1.0%
CC1CCC(N2CCNCC2)CC1 (stereo unspecified),6.6%,-1.4%,8.0%,2.1%,-2.0%
COc1ccc2ccc3c(c2c1)N=C[C@]1(O3)N(C)c2ccccc2C1(C)C,?,?,20µM*,?,?
O=C(O)c1ccc(N=NNc2cccc([N+](=O)[O-])c2)cc1,-9.4%,5.9%,?,1.9%,0.4%
CC(C)S(=O)(=O)c1csc(NC(=O)Nc2cc(Cl)ccc2Cl)c1Cl,?,22.4µM*,1.8%,-0.6%,-4.2%
CCc1ccccc1NC(=O)N1CCc2ccccc21,-17.4%,-9.1%,?,4.2%,-0.9%
Cc1cc(C)c2c(n1)nn1c(C)c(CCC(=O)NCc3ccccc3Cl)c(C)nc21,9.9%,8.4%,?,14.3%,-2.9%
CCc1ccc(C2Sc3ccccc3NC3=C2C(=O)c2ccccc23)cc1 (stereo unspecified),2.51µM*[quencher],?,?,-2.1%,-2.5%
Cc1ccc2c(c1)C(=O)[C@@]1(O)CCN(c3ccccc3)C1=N2,-20.1%,-4.6%,20µM*,2.6%,-1.6%
COc1ccc(C2CC(=O)c3cc(-c4nc(-c5cccc([N+](=O)[O-])c5)cs4)c(=O)n(-c4ccccc4C)c3C2)cc1 (stereo unspecified),-25.7%,0.5%,-11.0%,-16.0%[53 µM],89.1µM*[quencher]
O=C1C2=C(Nc3ccccc3SC2c2ccco2)c2ccccc21 (stereo unspecified),15.8µM*[quencher],?,12.6µM*,3.3%,-3.4%
CCOC(=O)Cn1cc(C(=O)c2cccs2)c2ccccc21,-16.0%,-8.3%,-4.3%,-8.2%,1.2%
CCn1c(=O)c2cc(C(=O)N3CCN(c4cccc(Cl)c4)CC3)sc2c2ccccc21,-20.3%,-0.9%,-14.8%,-1.2%,-7.2%
O=C(O/N=C\c1ccc(N2CCOCC2)c([N+](=O)[O-])c1)c1ccc(F)cc1,-20.2%,-0.9%,5.01µM*,0.0%,-1.4%
CCCCCC[N+](C)(C)CCSSCC[N+](C)(C)CCCCCC,-23.1%,?,7.08µM*,-19.6%,-1.7%
